In PubChem BioAssay AID631 (The Scripps Research Institute Molecular Screening Center, 2007):
Out of some 200,000 compounds screened, about 810 (0.41%) were called active. The list comes from a sample in which actives are over-represented; it also holds similar structures and randomly drawn compounds. Values without a mark were called inactive. Rule as the data show it: active = activation above about 19%; inactive = the rest.

These compounds were tested against Peroxisome proliferator-activated receptor gamma (Homo sapiens) (UniProt P37231) (assay: PPARgamma agonists recruiting SRC-1 coactivator, primary screen, biochemical (AID 631;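 also: 0% = DMSO and 100% = reference agonist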)). Conditions: PPARgamma-SRC-1 coactivator recruitment biochemical assay; at 8 µM; stronger effect = higher value.
Peroxisome proliferator-activated receptor gamma (Homo sapiens), sequence (P37231 whole entry, looked up): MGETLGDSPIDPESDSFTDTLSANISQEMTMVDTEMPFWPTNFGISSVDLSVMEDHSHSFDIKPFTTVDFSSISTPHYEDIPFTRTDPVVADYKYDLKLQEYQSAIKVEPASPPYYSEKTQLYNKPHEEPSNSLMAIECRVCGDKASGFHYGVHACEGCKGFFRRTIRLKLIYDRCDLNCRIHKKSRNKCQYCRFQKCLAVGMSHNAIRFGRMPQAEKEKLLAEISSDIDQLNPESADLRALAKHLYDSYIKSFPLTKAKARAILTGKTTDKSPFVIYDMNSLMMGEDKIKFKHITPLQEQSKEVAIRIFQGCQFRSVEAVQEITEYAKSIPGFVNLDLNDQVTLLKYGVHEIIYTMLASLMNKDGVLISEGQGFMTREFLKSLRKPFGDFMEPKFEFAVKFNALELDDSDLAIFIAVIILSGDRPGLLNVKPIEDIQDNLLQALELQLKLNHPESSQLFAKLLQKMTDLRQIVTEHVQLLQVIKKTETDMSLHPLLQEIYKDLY

Structure (SMILES)	activation
COC(=O)C[n+]1cccc2ccccc21	4.1%
O=C(Oc1ccc([N+](=O)[O-])cc1)c1ccc(Cl)c(S(=O)(=O)N2CCCCC2)c1	-9.6%
COC(=O)c1[nH]c2ccc(Br)cc2c1NC(=O)Oc1ccccc1	20.2% (active)
COc1ccc(C(=O)C[n+]2ccc(C)cc2)cc1	0.2%
C=CCn1c(-c2sc(-c3ccccc3)nc2C)n[nH]c1=S	0.8%
Cc1ccccc1-c1n[nH]c(=S)n1/N=C/c1ccc(-c2ccccc2Br)o1	32.5% (active)
CC/C(=N\NC(=O)c1ccccc1Cl)c1ccc(Br)s1	4.2%
COC(=O)c1c(C)[nH]c(C)c1-c1ccc([N+](=O)[O-])cc1	-0.7%
COc1ccc(CCN=C2SCC(=O)N2Cc2ccccc2)cc1OC	-0.6%
Cc1nn(C)c(C(=O)NNC(=S)NC2CCCCC2)c1Cl	-8.4%
CCn1c(CNC(=O)c2ccco2)nnc1SCC(=O)Nc1cccc(F)c1	1.6%
Cc1ccc(Nc2ccccc2N)cc1	7.5%
Nc1ccc(Nc2ccccc2)cc1	20.9% (active)
O=C(O)/C=C\C(=O)Nc1ccc(OCc2ccccc2)cc1	5.5%
COc1ccc(C2/C(=C(/O)c3ccccc3)C(=O)C(=O)N2c2ncccn2)cc1OC (stereo not drawn)	8.9%
COc1ccc2c(c1)CCc1cn3ncc(C#N)c3nc1-2	2.5%
Cc1ccc(C(=O)NCC(=O)O)cc1S(=O)(=O)N1CCCCC1	2.2%
Cc1ccc(NC(=O)CSCC(=O)NC2CCCCC2)cc1	6.7%
CNC(=O)c1[nH]cnc1C(=O)N[C@@H](CC(C)C)C(=O)OC(C)(C)C	5.5%
CC(=O)c1cccc(CN2CCC(CO)(Cc3ccccc3)CC2)c1	0%
Cc1ccsc1C1C(C#N)=C(N)OC2=C1C(=O)CC(C)(C)C2 (stereo not drawn)	11.2%
Cc1cc(C)c2c(c1)cc(C)c1nnc(SCC(=O)Nc3cc(C)on3)n12	22.2% (active)

Structure (SMILES)	activation
CCn1c(SCC(=O)Nc2cccc(F)c2)nnc1-c1cc2cc(Br)ccc2o1	24.4% (active)
O=C1CCCN1CCCNC(=S)Nc1ccc(F)c(Cl)c1	-5.5%
C/C(=N\NC(=O)OC(C)(C)C)c1ccc[nH]1	-0.7%
Cc1cc(C)c2nc(N3CCCC3)c(C#N)cc2c1	3.7%
COc1ccc(OC)c(C(=O)CSc2nnc(-c3cccs3)o2)c1	11.4%
Cc1n[nH]c(=O)nc1N/N=C/c1cccs1	22.1% (active)
CC1(C)CN(c2ccc(-c3ccnc4ncnn34)cc2)C1=O	-2.6%
Cc1ccc(OCC(=O)OC(C)CN(C)Cc2ccccc2)cc1 (stereo not drawn)	5%
COc1ccc(/C(O)=C2\C(=O)C(=O)N(Cc3ccco3)C2c2ccc(OC)cc2OC)cc1 (stereo not drawn)	2%
Cc1ccc(C(=O)Oc2coc(CSc3nnc(NC(=O)c4cccs4)s3)cc2=O)cc1C	-0.6%
CC(Sc1cccc[n+]1[O-])C(=O)Nc1cccc(S(=O)(=O)N2CCOCC2)c1 (stereo not drawn)	-5.3%
O=C(/C=C/c1cnc2ccccc2n1)NC1CCCCCC1	-0.4%
Cc1cc(Nc2ccccc2)n(C(=O)c2ccc(N)cc2)n1	3.5%
CCN(CC)c1ccc(C(=O)N/N=C(\C)c2cccc(OC)c2)cc1	9.4%
CCOc1ccc(S(=O)(=O)Nc2ccncc2)c(C)c1C	7.6%
Cc1nn(CC(=O)NCc2ccccn2)c(C)c1[N+](=O)[O-]	5.4%
COC(=O)c1[nH]c2ccccc2c1NC(=O)CN1CCCc2ccccc21	0.3%
Cc1cccc(NC(=O)c2ccc3nsnc3c2)c1C	4.5%
CCN1CC(CN(C)Cc2nc(-c3ccc(Cl)cc3)no2)CC1=O (stereo not drawn)	-3.9%
O=c1cc(O)c(-c2cccc(C(F)(F)F)c2)c(Cl)[nH]1	8%
CC1(C)C(C=C(Cl)Cl)C1C(=O)N(Cc1ccc(Cl)cc1)C1CCS(=O)(=O)C1 (stereo not drawn)	1.5%
